High-throughput results: PubChem, National Center for Advancing Translational Sciences (NCATS)
DT40 TDP1 no CPT: qHTS for Inhibitors of human tyrosyl-DNA phosphodiesterase 1 (TDP1): qHTS in cells in absence of CPT; DT40 Tdp1-/- hTDP1 cells, no CPT, ATP luminescence, 48 h; Potency, µM (highest dose often 46.2 µM), usual class: inhibitors; hit rate 15% among 420,000; also: nearly all actives have a fitted effect of over 55% in size
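Chicken DT40 Tdp1-/- cells complemented with human TDP1, screened without camptothecin (DMSO vehicle only), 400 cells/well. Compounds pin-transferred, cells incubated at 37 °C for at least 48 hr. Growth read as ATP-dependent luminescence (CellTiter-Glo, 30 min at RT).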
IL1B secr inh: qHTS for Inhibitors of Inflammasome Signaling: IL-1-beta AlphaLISA Primary Screen; activity change, % at 57.5 µM; hit rate 4.7% among 360,000; THP-1 LPS/ATP IL-1B secretion, AlphaLISA, 16 h; stronger effect = lower value; in the data active = activity change below about -50%; inconclusive = mostly about -30% to -49%
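Secreted IL-1B measured by AlphaLISA bead assay after 16 h compound exposure of THP-1 cells; compounds (final up to 57.5 uM) added 1 h before LPS (250 ng/mL) and ATP (1.25 mM) stimulation; lower signal means less secretion.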
DT40 TDP1 CPT: qHTS for Inhibitors of human tyrosyl-DNA phosphodiesterase 1 (TDP1): qHTS in cells in presence of CPT; chicken DT40 Tdp1-/-;hTDP1 cells + 20 nM CPT, ATP luminescence, 48 h; Potency, µM (top dose mostly 46.2 µM), actives largely listed as inhibitors; hit rate 12% among 420,000; also: nearly all actives have a fitted effect of over 55% in size
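Cell growth measured by CellTiter-Glo luminescence after a minimum 48 h, 37 C compound exposure with 20 nM CPT in Tdp1-knockout DT40 cells stably expressing hTDP1, seeded 400/well; qHTS titration format.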
HT1080-NT tox: qHTS for induction of synthetic lethality in tumor cells producing 2HG: qHTS for the HT-1080-NT fibrosarcoma cell line; hit rate 1.6% among 360,000; AID 686970, 2013; Potency, µM (series often up to 46.1 µM), hits mostly cytotoxic; HT-1080-NT fibrosarcoma viability, CellTiter-Glo ATP luminescence, 48 h;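 also: NT is the 2HG producing partner of a matched IDH1 knockdown line; nearly all actives have a fitted effect of over 55% in size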
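Luminescent CellTiter-Glo readout after 48 hours of compound exposure at 37 degrees C defined viability of HT-1080-NT cells. Activity was normalized to DMSO wells and cell-free media wells; concentration-response curves were fitted and assigned curve classes.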
HT1080 IDH1KD tx: qHTS for induction of synthetic lethality in tumor cells producing 2HG: qHTS for the HT-1080-IDH1KD cell line; HT-1080 IDH1 knockdown viability, ATP luminescence, 48 h; Potency, µM (highest dose often 46.1 µM), most hits filed as cytotoxic; hit rate 2% among 360,000; AID 686971, 2013
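Viability of IDH1-knockdown HT-1080 fibrosarcoma cells was assessed by CellTiter-Glo after 48 h at 37 °C with titrated compound; concentration-effect curves were classified by fit quality and response size.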
12-LOX inh: Primary qHTS assay for inhibitors of human arachidonate 12S-lipoxygenase (ALOX12): Round 2; Polyunsaturated fatty acid lipoxygenase ALOX12 (Homo sapiens), P18054; purified 12hLO, xylenol orange hydroperoxide absorbance; Potency, µM (doses to about 108 µM), most hits filed as inhibitors; hit rate 1.1% among 580,000
Target sequence (P18054 whole entry, looked up): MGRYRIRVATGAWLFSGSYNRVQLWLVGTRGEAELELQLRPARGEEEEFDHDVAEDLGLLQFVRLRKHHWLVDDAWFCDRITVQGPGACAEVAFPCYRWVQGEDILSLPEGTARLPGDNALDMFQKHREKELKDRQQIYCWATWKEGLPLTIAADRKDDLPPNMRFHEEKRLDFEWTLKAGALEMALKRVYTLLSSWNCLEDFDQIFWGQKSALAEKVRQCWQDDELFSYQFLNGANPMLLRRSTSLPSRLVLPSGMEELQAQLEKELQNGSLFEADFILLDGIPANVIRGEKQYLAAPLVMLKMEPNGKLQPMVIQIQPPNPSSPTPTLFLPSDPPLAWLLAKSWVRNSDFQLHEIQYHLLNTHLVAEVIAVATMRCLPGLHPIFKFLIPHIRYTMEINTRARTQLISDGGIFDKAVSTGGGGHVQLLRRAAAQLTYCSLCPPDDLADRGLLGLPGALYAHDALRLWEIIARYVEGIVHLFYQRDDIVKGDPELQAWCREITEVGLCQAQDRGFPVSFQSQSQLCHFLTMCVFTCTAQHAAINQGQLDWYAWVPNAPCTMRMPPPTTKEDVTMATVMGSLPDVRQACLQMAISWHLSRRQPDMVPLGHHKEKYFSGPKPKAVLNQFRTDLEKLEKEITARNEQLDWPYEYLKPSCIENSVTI
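Purified human 12hLO at 150 nM in 25 mM Hepes, 0.01% Triton X-100, pH 7.0, preincubated 15 min at room temperature with compound. Reaction started with 40 uM arachidonic acid, 30 min at room temperature. Hydroperoxide measured by Fe-xylenol orange, 573/405 nm absorbance ratio.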
Large screens that a line does not name were inactive. The entries come from a sample that favours hits as a whole. Unless noted, calls follow the shape of the dose curve; as a rule, active = well fitted curve in the direction sought with a large enough effect; inconclusive = small, poorly fitted or top-dose-only effect, or another doubt; inactive = no such curve, though single readings can be large; an effect the other way counts as inactive or inconclusive.

CN(C(=O)COC(=O)/C=C/c1cn(-c2ccccc2)nc1-c1ccc2c(c1)OCCO2)C1CCS(=O)(=O)C1 (stereo unspecified)	DT40 TDP1 no CPT 15µM, IL1B secr inh inconclusive, DT40 TDP1 CPT inconclusive
COc1ccc(C(=O)Nn2c(CCC(=O)O)ccc2-c2ccc(Cl)cc2)cc1OC	none (no result: DT40 TDP1 no CPT, IL1B secr inh, DT40 TDP1 CPT, HT1080-NT tox, HT1080 IDH1KD tx)
COc1cccc(C(=O)Nc2ccc3c(c2)CN(Cc2cccc(OC)c2OC)C(=O)CO3)c1	none (no result: DT40 TDP1 no CPT, IL1B secr inh, DT40 TDP1 CPT, HT1080-NT tox, HT1080 IDH1KD tx)
COc1ccc(OC)c(NC(=O)CC2SC(=Nc3ccc(F)cc3)N(CCC3=CCCCC3)C2=O)c1 (stereo unspecified)	DT40 TDP1 no CPT inconclusive, DT40 TDP1 CPT inconclusive
CC(=O)C1=CCC(c2ccccc2)N(S(=O)(=O)c2ccccc2C)C1 (stereo unspecified)	DT40 TDP1 no CPT 21µM, DT40 TDP1 CPT inconclusive
CC(=O)/C=C/c1ccc2ccccc2n1	DT40 TDP1 no CPT 2.59µM, IL1B secr inh -119.7, DT40 TDP1 CPT 5.17µM, HT1080-NT tox inconclusive, HT1080 IDH1KD tx inconclusive, 12-LOX inh inconclusive
CCOC(=O)C1(CCOc2ccccc2)CCN(Cc2cccc(F)c2)CC1	DT40 TDP1 no CPT 5.8µM, IL1B secr inh inconclusive, DT40 TDP1 CPT 16µM
Cc1nc(N2CCN(c3ccccn3)CC2)c2c(C)c(C(=O)Nc3c(F)cc(F)cc3Br)sc2n1	DT40 TDP1 no CPT 13µM, DT40 TDP1 CPT 16µM
O=C(CN1C(=O)NC2(CCCCC2)C1=O)Nc1cc(F)ccc1F	none (no result: DT40 TDP1 no CPT, IL1B secr inh, DT40 TDP1 CPT, HT1080-NT tox, HT1080 IDH1KD tx)
CNC(=O)NC[C@H]1CCN(Cc2ccccc2)C[C@H]1N(C)C	none (no result: DT40 TDP1 no CPT, IL1B secr inh, DT40 TDP1 CPT, HT1080-NT tox, HT1080 IDH1KD tx)
CCn1c(=O)c(C(=O)NCc2ccc(F)cc2)c(O)c2ccccc21	DT40 TDP1 no CPT inconclusive, DT40 TDP1 CPT 9.2µM
Cc1cc([N+](=O)[O-])ccc1NC(=O)CCC(=O)N1CCCCC1	none
CCOC(=O)C1(Cc2cccc(F)c2)CCN(Cc2nc(CC)[nH]c2C)CC1	DT40 TDP1 no CPT 23µM, IL1B secr inh -55, DT40 TDP1 CPT inconclusive, HT1080-NT tox inconclusive
Cc1ccc(Oc2ccccc2NC(=O)CSCC(=O)Nc2cc(C)on2)cc1	DT40 TDP1 no CPT 10.3µM, DT40 TDP1 CPT 8.2µM, HT1080-NT tox inconclusive, HT1080 IDH1KD tx inconclusive
C/C(N)=C(/C#N)C(=O)COC(=O)c1cc(-c2ccc(Br)cc2)nc2ccccc12	DT40 TDP1 no CPT 9.2µM, IL1B secr inh inconclusive, DT40 TDP1 CPT 15µM, HT1080-NT tox inconclusive, HT1080 IDH1KD tx inconclusive
CCc1ccc(-n2nc3ccc(NC(=O)c4ccc5c(c4)OCO5)cc3n2)cc1	DT40 TDP1 no CPT inconclusive, DT40 TDP1 CPT 21µM, HT1080 IDH1KD tx inconclusive
O=C(NCCc1ccc(F)cc1)C(=O)NCC(c1cccs1)S(=O)(=O)c1cccs1 (stereo unspecified)	DT40 TDP1 no CPT 25.9µM, DT40 TDP1 CPT inconclusive (no result: IL1B secr inh, HT1080-NT tox, HT1080 IDH1KD tx)
